The record followed here is PubChem BioAssay (NCI).

Compounds without any hit were thinned out: in the full panel of roughly 83,000, 20% have a hit.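 The test compound was applied at a single concentration to cells in 96-well plates for 48 hours, and percent growth was recorded.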 Values without a mark were called inactive. Activity calls are given as the source filed them. Rule for the calls: active = growth percent below 10; inactive = the rest.

Some test systems named below: T-47D breast; BT-549 breast; SW-620 colon; MCF7 breast; HCT-116 colon; HCC-2998 colon; KM12 colon.
Experiment in all cases: NCI-60 one-dose screen, 48 h (100 = growth as untreated, 0 = no growth, -100 = all killed)
Holding throughout (conditions): 10 µM unless noted

As to `COc1ccc(NC2=C(Br)C(=O)C(C)=C(C)C2=O)cc1`, the growth is -33.9% (active) in the experiment with T-47D breast; 101% with BT-549 breast; 98.9% in the experiment on SW-620 colon; 63.5% with MCF7 breast; 14.1% in the experiment with HCT-116 colon; 99.6% in the experiment on HCC-2998 colon. Further, the growth in the experiment with KM12 colon is 94.8%.

For the compound `Cc1cccc2c3c(sc12)C(c1ccc(F)cc1)C(C#N)=C(N)O3` (stereo not given), the growth is 66.1% in the experiment on T-47D breast; -0.876% (active) in the experiment on BT-549 breast; 21.3% in the experiment on SW-620 colon; 8.42% (active) in the experiment with MCF7 breast; 7.07% (active) in the experiment with HCT-116 colon; 21.9% with HCC-2998 colon. The growth with KM12 colon is 2.86% (active).

For the compound `CCCCn1c(-c2ccc(C(=O)O/N=C(\N)c3ccc(OC)cc3)cc2)nc(-c2ccccc2)c1-c1ccccc1`, the growth in the experiment on T-47D breast is -31.8% (active); with BT-549 breast, 11.7%; with SW-620 colon, 5.52% (active); in the experiment on MCF7 breast, -24.7% (active); in the experiment with HCT-116 colon, -33.6% (active); in the experiment on HCC-2998 colon, 1.5% (active). In addition, in the experiment on KM12 colon, the growth was 9.02% (active).

Take `CCOC(=O)c1sc2ncc(-c3ccc(C)cc3)n2c1C`: the growth with T-47D breast was 89%; with BT-549 breast it was 107%; in the experiment on SW-620 colon, 93.4%; in the experiment on MCF7 breast, 86.7%; with HCT-116 colon, 93%; in the experiment on HCC-2998 colon, 93.3%. Further, the growth in the experiment with KM12 colon was 86.6%.

Turning to `CCC(=O)Nc1ccc(-c2nc(-c3cccc(OC)c3)c(-c3ccnc(Br)c3)[nH]2)cc1`, the growth in the experiment on T-47D breast is 28.4%; in the experiment with BT-549 breast, 77.4%; in the experiment on SW-620 colon, 80.4%; in the experiment on MCF7 breast it was 25.5%; in the experiment with HCT-116 colon, 63.7%; in the experiment with HCC-2998 colon, 69%. Also, the growth in the experiment on KM12 colon was 43.2%.

Consider `Cc1ccc(C(CC(=O)O)c2c(C)[nH][nH]c2=O)cc1` (stereo not given), for which the growth is 86.6% with T-47D breast; 103% in the experiment with BT-549 breast; 108% in the experiment with SW-620 colon; 100% in the experiment on MCF7 breast; 107% with HCT-116 colon; 108% in the experiment with HCC-2998 colon. Besides, in the experiment on KM12 colon, the growth was 101%.

As to `Cc1ccc(NC2=C(Cl)C(=O)c3nc(C)ccc3C2=O)cc1`, the growth was -47.5% (active) in the experiment with T-47D breast; 44.9% with BT-549 breast; -30.7% (active) in the experiment on SW-620 colon; -66.1% (active) in the experiment on MCF7 breast; -39.5% (active) with HCT-116 colon; 4.99% (active) in the experiment with HCC-2998 colon. Moreover, the growth in the experiment with KM12 colon was 36.6%.

`Cc1ccc2c(n1)C(=O)C(Cl)=C(Nc1ccccc1C(C)C)C2=O`: the growth in the experiment on T-47D breast is 52.7%; with BT-549 breast, 74.9%; in the experiment on SW-620 colon, 48.2%; with MCF7 breast it was 21.1%; in the experiment with HCT-116 colon, 25.1%; in the experiment on HCC-2998 colon, 113%. The growth in the experiment with KM12 colon is 88%.

With `CCOC(=O)C1=C(N)Oc2c(sc3c(C)cccc23)C1c1ccc(Cl)cc1` (stereo not given), the growth in the experiment with T-47D breast is 17.6%; in the experiment on BT-549 breast, 65.7%; in the experiment with SW-620 colon, 23.7%; in the experiment on MCF7 breast, 8.74% (active); in the experiment with HCT-116 colon, 23.9%; in the experiment with HCC-2998 colon, 49.3%. In addition, the growth in the experiment with KM12 colon is 15.3%.

`COc1cccc(-c2nc(-c3ccc(NC(=O)OC(C)C)cc3)[nH]c2-c2ccnc(Br)c2)c1`: the growth in the experiment on T-47D breast is 6.55% (active); with BT-549 breast, 48%; in the experiment on SW-620 colon it was 34.2%; in the experiment on MCF7 breast, 10.5%; in the experiment on HCT-116 colon, 13.2%; in the experiment with HCC-2998 colon it was 39.5%. In addition, in the experiment on KM12 colon, the growth was 17%.

As to `COc1cccc(-c2nc(-c3ccc(NC(=O)c4ccccc4)cc3)[nH]c2-c2ccnc(Br)c2)c1`, the growth in the experiment on T-47D breast was 14.7%; in the experiment with BT-549 breast it was 47.1%; with SW-620 colon it was 30.8%; with MCF7 breast it was 14.7%; with HCT-116 colon, 30.7%; with HCC-2998 colon, 31.1%. Moreover, in the experiment with KM12 colon, the growth was 20%.

In the case of `CCOc1cccc(NC2=C(Br)C(=O)C(C)=C(C)C2=O)c1`, the growth in the experiment with T-47D breast is -35.3% (active); with BT-549 breast it was 96.4%; with SW-620 colon, 105%; in the experiment on MCF7 breast, 18.4%; in the experiment on HCT-116 colon, 52%; in the experiment on HCC-2998 colon, 119%. The growth in the experiment on KM12 colon is 106%.

For the compound `O=C(CCN1C(=O)/C(=C/c2ccc(O)cc2)SC1=S)Nc1ccccc1`, the growth in the experiment with T-47D breast is 104%; in the experiment on BT-549 breast, 93.1%; in the experiment with SW-620 colon it was 102%; in the experiment on MCF7 breast, 96.6%; with HCT-116 colon it was 98.2%; in the experiment on HCC-2998 colon it was 111%. Moreover, the growth in the experiment on KM12 colon was 99.1%.

For `Cc1cccc2c3c(sc12)C(c1ccc(Cl)cc1)C(C#N)=C(/N=C/c1ccc(Cl)cc1)O3` (stereo not given), the growth in the experiment on T-47D breast is 51%; in the experiment with BT-549 breast it was 22.7%; in the experiment on SW-620 colon, 26.1%; with MCF7 breast it was 9.92% (active); in the experiment with HCT-116 colon, 13.4%; in the experiment on HCC-2998 colon, 16.2%. Besides, the growth with KM12 colon was 9.86% (active).

As to `CC(C)C(=O)Nc1ccc(-c2nc(-c3cccc(OCCN4CCOCC4)c3)c(-c3ccnc(Br)c3)[nH]2)cc1`, the growth with T-47D breast was 39%; in the experiment on BT-549 breast it was 56.4%; with SW-620 colon, 50.4%; in the experiment on MCF7 breast, 15.9%; with HCT-116 colon, 44.5%; in the experiment on HCC-2998 colon, 66.2%. Moreover, the growth in the experiment on KM12 colon was 33.7%.

Take `Cc1cccc2c1S/C(=C/c1ccc([N+](=O)[O-])cc1)C2=O`: the growth in the experiment on T-47D breast is 85%; in the experiment on BT-549 breast, 124%; with SW-620 colon, 30.2%; in the experiment on MCF7 breast it was 9.54% (active); with HCT-116 colon, 17.1%; with HCC-2998 colon, 122%. Besides, the growth in the experiment with KM12 colon is 107%.

As for `CCc1cccc2c1S/C(=C/c1ccc(OC)cc1)C2=O`, the growth with T-47D breast is 53.9%; in the experiment with BT-549 breast, 55.5%; with SW-620 colon, 30%; with MCF7 breast, 22.3%; in the experiment on HCT-116 colon it was 34.3%; with HCC-2998 colon it was 77.7%. In addition, in the experiment with KM12 colon, the growth was 28.6%.

As to `O=C(Nc1ccc(-c2nc(-c3cccc(OCCN4CCOCC4)c3)c(-c3ccnc(Br)c3)[nH]2)cc1)c1ccccc1`, the growth in the experiment with T-47D breast was 27.6%; in the experiment on BT-549 breast, 45%; in the experiment on SW-620 colon it was 2.49% (active); in the experiment on MCF7 breast, -46% (active); with HCT-116 colon it was 10% (active); with HCC-2998 colon it was 11.3%. For the same compound, the growth in the experiment on KM12 colon was 0.737% (active).

`O=C1/C(=C/c2ccccc2[N+](=O)[O-])Oc2ccc(O)c(O)c21`: the growth is 39.8% in the experiment with T-47D breast; 52.9% in the experiment with BT-549 breast; 28.5% in the experiment on SW-620 colon; 21.2% with MCF7 breast; 21.6% in the experiment on HCT-116 colon; 57.9% in the experiment on HCC-2998 colon. Moreover, the growth in the experiment with KM12 colon was 37.5%.

As to `CCCCCCn1c(-c2ccc(C(=O)O/N=C(\N)c3ccc4ccccc4c3)cc2)nc(-c2ccccc2)c1-c1ccccc1`, the growth was 28.9% in the experiment on T-47D breast; 79.6% in the experiment on BT-549 breast; 71.8% in the experiment with SW-620 colon; 37.9% in the experiment with MCF7 breast; 40.5% in the experiment on HCT-116 colon; 93.8% in the experiment with HCC-2998 colon. Further, the growth with KM12 colon is 68.6%.

For the compound `CCn1cnc2c1c(=O)[nH]c(=O)n2CC1CCC(CNS(=O)(=O)c2ccc(OC3CCOCC3)c(F)c2)CC1` (stereo not given), the growth in the experiment on T-47D breast was 19.9%; in the experiment on BT-549 breast, 72.7%; in the experiment with SW-620 colon, 65.1%; with MCF7 breast, 26.7%; in the experiment with HCT-116 colon, 49.2%; in the experiment with HCC-2998 colon, 63.9%. In the experiment with KM12 colon, the growth is 59.9%.

Take `CCOC(=O)c1sc2ncc(-c3ccc(OC)cc3)n2c1C`: the growth with T-47D breast was 93.6%; in the experiment on BT-549 breast, 102%; in the experiment with SW-620 colon, 94.1%; in the experiment on MCF7 breast, 89.9%; with HCT-116 colon, 92.4%; with HCC-2998 colon, 105%. Also, in the experiment with KM12 colon, the growth is 101%.

`CCCCCCn1c(-c2ccc(C(=O)O/N=C(\N)c3ccc4c(c3)OCO4)cc2)nc(-c2ccccc2)c1-c1ccccc1`: the growth with T-47D breast was -11.9% (active); with BT-549 breast it was 43.5%; with SW-620 colon, 37.8%; in the experiment with MCF7 breast, 7.05% (active); with HCT-116 colon it was 2.68% (active); in the experiment with HCC-2998 colon, 44%. Moreover, the growth in the experiment with KM12 colon is 31.8%.

With `COc1cccc(-c2nc(-c3ccc(NC(=O)C(C)C)cc3)[nH]c2-c2ccnc(Br)c2)c1`, the growth in the experiment with T-47D breast is 0.829% (active); in the experiment with BT-549 breast it was 56.9%; in the experiment with SW-620 colon, 42.2%; in the experiment on MCF7 breast it was 12.3%; in the experiment on HCT-116 colon, 34%; in the experiment with HCC-2998 colon, 45.7%. Besides, the growth in the experiment on KM12 colon is 36.4%.

Regarding `Cc1c(C(=O)NCCCc2ccccc2)sc2ncc(-c3ccc(Br)cc3)n12`, the growth with T-47D breast was 103%; with BT-549 breast, 110%; in the experiment on SW-620 colon it was 105%; in the experiment with MCF7 breast it was 94.3%; in the experiment on HCT-116 colon, 104%; in the experiment with HCC-2998 colon, 110%. The growth in the experiment on KM12 colon is 100%.
